The values that follow come from PubChem BioAssay (NCI).

Some test systems named below: SK-MEL-2 melanoma; EKVX NSCLC; SN12C renal; UO-31 renal; TK-10 renal; ACHN renal; A498 renal; CCRF-CEM leukemia; MOLT-4 leukemia; SR leukemia; RPMI-8226 leukemia; OVCAR-8 ovarian; OVCAR-5 ovarian; OVCAR-4 ovarian; SK-OV-3 ovarian; IGROV1 ovarian; OVCAR-3 ovarian; HS 578T breast; NCI/ADR-RES ovarian; CAKI-1 renal.
Common to all, as to assay: NCI-60 one-dose screen, 48 h (100 = growth as untreated, 0 = no growth, -100 = all killed)
Holding throughout (conditions): 10 µM unless noted

SMILES strings stand for the structures. Compounds without any hit were thinned out: in the full panel of roughly 83,000, 20% have a hit.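 Plates (96-well) were seeded with cells, treated with compound at one concentration, and incubated for 48 hours before percent growth was determined.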 A number with no mark means an inactive call. Active and inactive are the calls of the source. Rule for the calls: active = growth percent below 10; inactive = the rest.

In the case of `COc1cccc(-c2cc(-c3ccc(Nc4nc(Nc5ccc(Cl)cc5)nc(Nc5ccc(Cl)cc5)n4)cc3)nc(N)c2C#N)c1`, the growth with SK-MEL-2 melanoma is 37.7%; in the assay on EKVX NSCLC, 34.3%; in the assay on SN12C renal it was 79%; with UO-31 renal, -66.8% (active); in the assay with TK-10 renal, -53.4% (active); in the assay with ACHN renal, 33.1%. Further, the growth is 80.5% in the assay on A498 renal; 5.11% (active) in the assay on CCRF-CEM leukemia; 7.5% (active) in the assay on MOLT-4 leukemia; -6.27% (active) in the assay with SR leukemia; -55.8% (active) in the assay on RPMI-8226 leukemia; 48.9% in the assay on OVCAR-8 ovarian. Moreover, the growth was 82.2% with OVCAR-5 ovarian; 23.6% in the assay with OVCAR-4 ovarian; 122% in the assay on SK-OV-3 ovarian; 10.1% in the assay with IGROV1 ovarian; -52.7% (active) with OVCAR-3 ovarian; 14.1% with HS 578T breast. In addition, in the assay with NCI/ADR-RES ovarian, the growth was 73.3%.

As for `O=C(/C=C/C12c3ccccc3C(c3ccccc31)C1C(=O)NC(=O)C12)c1cccs1` (stereo not given), the growth with SK-MEL-2 melanoma was 38.5%; in the assay with EKVX NSCLC it was 50.3%; in the assay on SN12C renal it was 36.4%; in the assay on UO-31 renal, 42.6%; in the assay with TK-10 renal, 48.7%; in the assay on ACHN renal, 45.8%. Moreover, the growth was 46.9% with A498 renal; 0.0532% (active) in the assay with CCRF-CEM leukemia; 10.5% in the assay on MOLT-4 leukemia; 20.3% in the assay with SR leukemia; 1.76% (active) in the assay on RPMI-8226 leukemia; 18.4% in the assay with OVCAR-8 ovarian. The growth in the assay on OVCAR-5 ovarian was 48%; in the assay on OVCAR-4 ovarian it was 60%; with SK-OV-3 ovarian, 59.1%; in the assay with IGROV1 ovarian, 37%; in the assay on OVCAR-3 ovarian it was -0.389% (active); in the assay with HS 578T breast, 36.2%. Moreover, the growth in the assay on NCI/ADR-RES ovarian is 26.6%.

Consider `O=C(Cn1cc(CSc2nc3ccccc3o2)nn1)Nc1ccc([N+](=O)[O-])cc1`, for which the growth was 106% with SK-MEL-2 melanoma; 104% in the assay on EKVX NSCLC; 102% in the assay with SN12C renal; 78.8% with UO-31 renal; 104% with TK-10 renal; 95.2% in the assay on ACHN renal. Moreover, the growth was 101% with A498 renal; 105% in the assay with CCRF-CEM leukemia; 94.1% in the assay with MOLT-4 leukemia; 101% in the assay with SR leukemia; 97.3% with RPMI-8226 leukemia; 107% with OVCAR-8 ovarian. Also, the growth in the assay on OVCAR-5 ovarian is 100%; with OVCAR-4 ovarian it was 96.9%; with SK-OV-3 ovarian, 76.6%; in the assay with IGROV1 ovarian, 91.6%; in the assay with OVCAR-3 ovarian it was 103%; with HS 578T breast, 95.3%. The growth in the assay on NCI/ADR-RES ovarian is 97.4%.

On to `Cc1ccc(S(=O)(=O)c2nc(-c3ccccc3)oc2S(C)=O)cc1` (stereo not given), for which the growth in the assay on SK-MEL-2 melanoma was 50.3%; in the assay with EKVX NSCLC, 55.6%; with SN12C renal it was 40.2%; in the assay with UO-31 renal it was -80.5% (active); in the assay on TK-10 renal it was -94.8% (active); in the assay with ACHN renal, -99.2% (active). In addition, the growth was 75.9% in the assay with A498 renal; -41% (active) in the assay on CCRF-CEM leukemia; -29.5% (active) in the assay on MOLT-4 leukemia; -26.8% (active) in the assay on SR leukemia; -51.3% (active) in the assay on RPMI-8226 leukemia; 2.01% (active) in the assay with OVCAR-8 ovarian. Further, the growth in the assay on OVCAR-5 ovarian was 45%; with OVCAR-4 ovarian, 37.3%; with SK-OV-3 ovarian, 83.6%; with IGROV1 ovarian, -50.6% (active); with OVCAR-3 ovarian it was -89.3% (active); in the assay on HS 578T breast, 78.9%. Also, the growth in the assay on NCI/ADR-RES ovarian is 70.1%.

As for `CCCCCCCCNC(=O)[C@@H](N)CSCOC(C)=O`, the growth in the assay with SK-MEL-2 melanoma was 89.1%; in the assay with EKVX NSCLC it was 111%; in the assay with SN12C renal, 91.7%; in the assay with UO-31 renal, 94.9%; in the assay on TK-10 renal, 105%; with ACHN renal it was 100%. Also, the growth in the assay on CAKI-1 renal was 107%; with CCRF-CEM leukemia, 45.7%; in the assay on MOLT-4 leukemia, 90.4%; in the assay with SR leukemia, 100%; in the assay on RPMI-8226 leukemia, 87.9%; with OVCAR-8 ovarian, 85.5%. Besides, the growth in the assay with OVCAR-5 ovarian was 103%; in the assay with OVCAR-4 ovarian, 112%; in the assay with SK-OV-3 ovarian, 95.3%; in the assay with IGROV1 ovarian it was 103%; in the assay on OVCAR-3 ovarian, 97.4%; with NCI/ADR-RES ovarian it was 82.7%.

Turning to `Nc1cc(-c2ccc(Cl)cc2)nn1-c1nc(-c2ccc(Br)cc2)cs1`, the growth was 96.9% in the assay with SK-MEL-2 melanoma; 93.6% in the assay with EKVX NSCLC; 97.7% in the assay with SN12C renal; 93.4% with UO-31 renal; 96.4% with TK-10 renal; 101% in the assay with ACHN renal. Moreover, the growth in the assay on A498 renal was 91.7%; in the assay on CCRF-CEM leukemia, 104%; with MOLT-4 leukemia it was 103%; with SR leukemia it was 91.3%; in the assay on RPMI-8226 leukemia it was 100%; with OVCAR-8 ovarian, 103%. Further, the growth in the assay on OVCAR-5 ovarian is 93.7%; with OVCAR-4 ovarian, 103%; in the assay with SK-OV-3 ovarian, 92.4%; with IGROV1 ovarian, 99.9%; in the assay on OVCAR-3 ovarian, 106%; in the assay with HS 578T breast it was 98%. Moreover, the growth with NCI/ADR-RES ovarian is 105%.

As to `NCCCCCNc1noc(Cc2c[nH]c3cc(Br)ccc23)n1`, the growth was 4.12% (active) with SK-MEL-2 melanoma; 33% in the assay on EKVX NSCLC; 42.7% in the assay with SN12C renal; 41.8% in the assay on UO-31 renal; 38.6% in the assay on TK-10 renal; 52.2% with ACHN renal. For the same molecule, the growth with A498 renal was 16.1%; with CCRF-CEM leukemia, 2.39% (active); with MOLT-4 leukemia, 29.3%; in the assay with SR leukemia, 10.5%; with RPMI-8226 leukemia, 4.37% (active); in the assay with OVCAR-8 ovarian it was 28.4%. Besides, the growth with OVCAR-5 ovarian is 58.1%; in the assay with OVCAR-4 ovarian, 46.8%; in the assay on SK-OV-3 ovarian, -1.93% (active); with OVCAR-3 ovarian, -50.2% (active); in the assay with HS 578T breast it was 19.8%; with NCI/ADR-RES ovarian, -13.6% (active).

`CC(=O)c1ccc(Nc2nccc(-c3ccc(Cl)cc3)n2)cc1`: the growth with SK-MEL-2 melanoma is 98.1%; in the assay with EKVX NSCLC, 99.2%; in the assay with SN12C renal it was 100%; in the assay with UO-31 renal it was 93.1%; in the assay on TK-10 renal, 85.5%; in the assay on ACHN renal, 92.3%. Also, the growth is 7.16% (active) with A498 renal; 84.4% with CCRF-CEM leukemia; 83.8% in the assay with MOLT-4 leukemia; 58.3% in the assay with SR leukemia; 93.6% in the assay on RPMI-8226 leukemia; 91.7% in the assay with OVCAR-8 ovarian. Moreover, the growth is 91.6% in the assay with OVCAR-5 ovarian; 105% in the assay with OVCAR-4 ovarian; 108% in the assay on SK-OV-3 ovarian; 103% in the assay with IGROV1 ovarian; 109% with OVCAR-3 ovarian; 95% in the assay with HS 578T breast. Moreover, in the assay with NCI/ADR-RES ovarian, the growth was 96.1%.
